# Rows were chosen to be rich in hits. Some 7.3% of all compounds tested hit in one or more screens of this group.
# FLuc modulator = qHTS profiling assay for firefly luciferase inhibitor/activator using purifed enzyme and Km concentrations of substrates (counterscreen for miR-21 project); purified FLuc, Km substrates, luminescence inhibition; Potency, µM (highest dose often 57.5 µM), actives largely listed as inhibitors; 360,000 tested, 6.9% active; also: nearly all actives have a fitted effect of over 55% in size
# Target sequence (P08659 whole entry, looked up): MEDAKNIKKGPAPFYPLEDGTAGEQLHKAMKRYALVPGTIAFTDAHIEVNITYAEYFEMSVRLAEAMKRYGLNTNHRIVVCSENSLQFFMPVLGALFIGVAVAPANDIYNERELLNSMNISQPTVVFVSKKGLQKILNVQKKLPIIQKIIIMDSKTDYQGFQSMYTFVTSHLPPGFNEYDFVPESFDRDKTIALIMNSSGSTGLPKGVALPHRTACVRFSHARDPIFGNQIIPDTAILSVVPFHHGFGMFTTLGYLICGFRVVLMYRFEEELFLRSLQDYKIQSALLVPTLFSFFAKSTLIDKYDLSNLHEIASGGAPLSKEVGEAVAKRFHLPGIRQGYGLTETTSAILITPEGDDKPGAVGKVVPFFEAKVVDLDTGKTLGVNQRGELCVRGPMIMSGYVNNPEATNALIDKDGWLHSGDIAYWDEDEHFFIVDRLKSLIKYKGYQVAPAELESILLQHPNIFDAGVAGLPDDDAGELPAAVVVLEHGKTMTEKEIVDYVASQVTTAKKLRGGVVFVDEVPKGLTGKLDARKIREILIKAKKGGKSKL
#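 Purified P. pyralis luciferase, 10 nM final, with Km-level 10 uM D-luciferin and 10 uM ATP in 50 mM Tris acetate pH 7.5, 10 mM Mg acetate, 0.01% Tween-20, 0.05% BSA; 6-point qHTS titration about 60 µM downward; luminescence read.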
# Rab9 prom act = qHTS Assay for Rab9 Promoter Activators; AID 485297, 2010; 320,000 tested, 2.8% active; Potency, µM (doses to about 9.22 µM), most hits filed as activators; Huh7 Rab9 promoter-luciferase reporter, luminescence, 24 h; also: nearly all actives have a fitted effect of over 60% in size
#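 Cell-based reporter: Huh7 stable for Rab9 promoter-driven luciferase, plated in reduced-serum medium with 10% FBS at 1500 cells/well, compound-treated 24 h at 37 °C, luminescence read after 10 min reagent.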
# SMN2 splice enh = qHTS Assay for Enhancers of SMN2 Splice Variant Expression; HEK293 SMN2-luciferase splicing reporter, luminescence, 30-36 h; Potency, µM (highest dose often 46.1 µM), hits mostly activators; 210,000 tested, 2.8% active; AID 1458, 2008; also: nearly all actives have a fitted effect of over 55% in size
#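 HEK293 cells carry an SMN2 […]–luciferase reporter in which exon 7 inclusion puts luciferase in frame. Cells were plated 10-12 h before compound addition, then incubated 30-36 h at 37C. ONE-Glo luminescence was read; sodium butyrate at 4.5 mM final served as control.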
# NPC1 promoter act = qHTS Assay for NPC1 Promoter Activators; Potency, µM (titrated, usually from 9.22 µM), hits mostly activators; Huh7 NPC1 promoter luciferase reporter, 24 h; 320,000 tested, 2.4% active; AID 485313, 2010; also: nearly all actives have a fitted effect of over 60% in size
#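 Compounds in DMSO were transferred onto Huh7 NPC1-luciferase reporter cells pre-incubated 2 h; after 24 h at 37 °C, Amplite reagent was dispensed and luminescence recorded 10 min later.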
# Luc counter = Counterscreen for Luciferase (Kinase-Glo TM) Inhibition | Potency, µM (top dose mostly 38.3 µM), usual class: inhibitors | AID 1379, 2008 | 200,000 tested, 0.28% active | Kinase-Glo luciferase, ATP luminescence, 8 min; also: nearly all actives have a fitted effect of over 60% in size
#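 Compound is pinned into ATP-containing buffer (10 uM ATP, imidazole pH 7.2, 7 mM MgCl2). Kinase-Glo luciferase reagent is then added. Light output is recorded following an 8-min room-temperature incubation.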
# ELG1 genotox = qHTS screen for small molecules that induce genotoxicity in human embryonic kidney (HEK293T) cells expressing luciferase-tagged ELG1; HEK293T ELG1-luciferase reporter, luminescence, 16 h; Potency, µM (highest dose often 46 µM), actives largely listed as activators; 330,000 tested, 1.3% active; also: nearly all actives have a fitted effect of over 60% in size
#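 After overnight (16 hr) compound treatment at 37 °C, ELG1-luciferase HEK293T cells were lysed with ONE-Glo; luminescence quantified 30 min later at room temperature.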
# A number is an active result; - = inactive; ? = inconclusive; . = not tested or not shown; [ ] = dose if it differs, or a comment. Calls follow the shape of the dose curve; as a rule, active = well fitted curve in the direction sought with a large enough effect; inconclusive = small, poorly fitted or top-dose-only effect, or another doubt; inactive = no such curve, though single readings can be large; an effect the other way counts as inactive or inconclusive.
SMILES,FLuc modulator,Rab9 prom act,SMN2 splice enh,NPC1 promoter act,Luc counter,ELG1 genotox
CCc1ccc(/C=N/NC(=O)c2nnn(-c3nonc3N)c2C(C)C)cc1,2.4µM,-,.,-,.,-
Cc1ccnc(NC(=O)Nc2ccc(Br)cc2Cl)c1,0.48µM,0.63µM,2.2µM,1µM,-,?
Cc1ccc(NC(=O)Nc2ccccc2)cc1[N+](=O)[O-],8.5µM,?,13µM,?,-,-
Cc1ccccc1C1CC(=O)Nc2ccc3ccccc3c21 (configuration not stated),-,.,-,.,.,.
CSc1cccc(NC(=O)/C=C/c2cccc(Cl)c2)c1,8.5µM,3.2µM,14µM,?,-,-
Cc1cccc(-c2noc(CCCC(=O)NCC3CCCO3)n2)c1 (configuration not stated),-,-,.,-,.,-
Cc1[nH]nc(Nc2ccc(Br)cc2)c1[N+](=O)[O-],9.53µM,3.16µM,.,2.82µM,.,?
Cc1ccc(N2C(=O)c3ccc(N)cc3C2=O)cc1C,11µM,4µM,-,2.5µM,-,?
CC(C)c1ccc(NC(=O)c2cn(C3CCCC3)c(=O)c3c2c2ccccc2n3C)cc1,-,.,-,.,.,.
C/[N+]([O-])=C/c1c(OCc2ccccc2)ccc2ccccc12,-,?,.,?,.,?
Cc1nc(C)c(-c2csc(Nc3ccc(F)cc3)n2)s1,?,?,-,-,-,-
COc1ccc(Nc2cc(C(=O)NCc3ccccc3OC)c3ccccc3n2)cc1,11µM,.,.,.,.,.
Cc1ccnc(NC(=O)c2ccc([N+](=O)[O-])s2)c1,13µM,3.5µM,.,3.2µM,.,?
O=C(NCC1CCN(Cc2ccc(F)cc2)CC1)c1cc2ccc3cccnc3c2[nH]1,-,.,.,.,.,.
CN(C)c1ccc(C(C#N)c2ccc(Cl)cc2)nn1 (configuration not stated),-,-,-,-,-,-
Cc1cc(-c2ccc(Cl)cc2)c2cnn(C(C)C)c2n1,?,-,.,-,.,-
CCOc1ccc(Nc2nc(N)nc(CSC(=S)N3CCOCC3)n2)cc1,?,-,.,2.8µM,.,-
N[C@H](C(=O)O)[C@H](Cc1ccccc1)C(=O)O,.,-,.,-,.,.
COc1ccc(-c2ncncc2-c2ccc(OC)c(OC)c2)c(O)c1,-,-,.,-,.,-
COc1ccccc1N(Cc1ccccc1)S(=O)(=O)c1cccc(C(=O)O)c1,-,-,5µM,-,-,-
COc1ccc(C(=O)NNC(=O)c2ccncc2)cc1,-,-,-,-,-,-
CCC(=O)Nc1nc(C)c(-c2csc(Nc3cccc(O)c3)n2)s1,11µM,-,.,-,.,-
COc1ccc(C(=O)/C=C/Nc2cccc(O)c2)cc1,0.38µM,?,?,-,?,1.5µM
CCN1CCOC(=O)C1CC(=O)Nc1cc(C)ccc1OC (configuration not stated),-,.,-,.,.,.
CCOc1ccc(-n2nc3cc(C)c(NC(=O)c4cc(OCC)c(OCC)c(OCC)c4)cc3n2)cc1,-,.,-,.,.,.
SMILES,FLuc modulator,Rab9 prom act,SMN2 splice enh,NPC1 promoter act,Luc counter,ELG1 genotox
COc1ccc(-c2cc(C(=O)Nc3ccccc3F)on2)cc1,-,3.2µM,?,-,-,?
O=C(CCN1C(=O)S/C(=C\c2ccc(F)cc2)C1=O)Nc1ccc(O)cc1C(=O)O,?,-,.,-,.,-
CC(C)c1ccc(Cc2cnc(NC(=O)c3ccc4c(c3)CC(c3ccccc3)OC4=O)s2)cc1 (configuration not stated),-,.,-,.,.,.
Cc1cccc(NC(=O)C2CCN(S(=O)(=O)c3ccc4c(c3)CCCN4C(=O)C3CCC3)CC2)c1,-,.,.,.,.,.
CC(C(=O)NCc1cccc(Br)c1)n1ncn2cccc2c1=O (configuration not stated),13.5µM,.,.,.,.,.
Cc1ccccc1OCC(=O)N/N=C/c1cn(Cc2ccccc2)c2ccccc12,-,-,-,-,-,-
COc1ccc(/C=N/N2CCN(c3ccccc3OC)CC2)cc1Br,15.1µM,-,.,-,.,-
Cc1nn(C(C)C(=O)NC2CCCCC2)c(=O)c2c1sc1ccccc12 (configuration not stated),9.53µM,.,.,.,.,.
Cc1ccc(Nc2nnc(SC(C)C(=O)NCC3CCCO3)s2)cc1C (configuration not stated),15µM,-,.,-,.,-
CC(=O)Oc1ccccc1/C=C/c1nc2ccccc2c(=O)o1,15µM,?,.,?,.,-
Cc1onc(-c2ccccc2)c1C(=O)N/N=C/C(Br)=C/c1ccccc1,-,-,-,-,-,?
COc1ccc(-c2cn3nc(SCC(=O)Nc4ccccc4F)ccc3n2)cc1,1.1µM,.,.,.,.,.
Cc1c(-c2nc(N)nc(Nc3ccccc3)n2)oc2ccccc12,4.78µM,2.51µM,11.2µM,1.41µM,-,7.31µM
CCCCC/C=C\C=C\[C@H](O)CCCCCCCC(=O)O,.,.,-,.,.,.
Clc1ccccc1Cc1cn2cc(-c3ccccc3)nc2s1,0.169µM,.,2.51µM,.,.,.
CN(C)c1ccc(N=Nc2ccc(C(=O)O)cc2)cc1,0.24µM,0.0002µM,.,0.013µM,.,-
CC(=O)c1ccc(NC(=O)CSc2nnc(NC(=O)c3ccco3)s2)cc1,2.4µM,?,.,?,.,?
O=C(N/N=C/c1oc(O)c2ccccc12)c1ccccc1O,11µM,-,-,-,-,-
S=C(NCCc1ccccn1)NC1CCCCC1,?,?,11µM,?,-,?
COc1ccccc1N/N=C/c1ccc2c(c1)OCO2,9.5µM,-,-,-,-,-
COc1ccc(Nc2nnc(SCC(=O)c3cc4ccccc4o3)s2)cc1,-,-,.,-,.,-
C/C(=N\N1C(=O)c2ccccc2NC1c1ccccc1)c1ccccc1O (configuration not stated),-,0.63µM,2.8µM,?,-,4.6µM
CCn1c(NCc2ccc(OC)c(OC)c2)nc2ccccc21,-,.,-,.,.,.
CCc1ccc(/C=N\NC(=O)c2ccc(Br)o2)s1,11µM,2.8µM,11µM,3.5µM,-,?
Clc1ccc(-c2csc(N3CCCCCC3)n2)cc1,11µM,-,.,-,.,-
Cc1ccc(N=C/C(C(=O)C(F)(F)F)=C(\O)c2cccs2)cc1,13.5µM,1.78µM,?,1.78µM,-,?
